# Mtb bLac sens: beta-lactam sensitization of Mtb H37Rv, H37Rv; M. tuberculosis H37Rv growth with meropenem, percent inhibition; inhibition, % at 25 µM; 0.27% of 330,000 active; AID 434955, 2010; call rule not given here;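 further: growth measured after seven days incubation then overnight dye step; 0% = bacteria only wells and 100% = bacteria with antibiotic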
# Mtb UGM inh: M. tuberculosis UGM enzyme inhibitors, primary screen, biochemical, fluorescence polarization, single point; purified UGM, fluorescence polarization probe displacement; UDP-galactopyranose mutase (Mycobacterium tuberculosis (strain ATCC 25618 / H37Rv)), …; AID 504406, 2011; inhibition, % at 10 µM; 0.06% of 320,000 active; in the data active means inhibition above about 10%, passing the limit was not always enough; inconclusive means no clear call, values can overlap the other calls
# GDH-TPI counter-1: GDH-TPI coupling enzyme inhibitors, primary screen, artefact control for M. tuberculosis FBA inhibitor project, biochemical, absorbance, full deck | AID 588335, 2011 | GDH-TPI coupled enzyme counterscreen, NADH absorbance | 1.2% of 360,000 active | inhibition, % at 4.8 µM; in the data active means inhibition above about 30%;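 further: 0% = DMSO wells and 100% = wells lacking the enzyme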
# FBA Mtb inh: Mtb FBA enzyme inhibitors, primary screen, biochemical, fluorescence, strain H37Rv; inhibition, % at 1 µM; Fructose-bisphosphate aldolase (Mycobacterium tuberculosis (strain ATCC 25618 / H37Rv)), …; 2.3% of 360,000 active; purified M. tuberculosis FBA, fluorescence read-out;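 further: 0% = vehicle and 100% = reference inhibitor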
# Target sequence (P9WQA3 whole entry, looked up): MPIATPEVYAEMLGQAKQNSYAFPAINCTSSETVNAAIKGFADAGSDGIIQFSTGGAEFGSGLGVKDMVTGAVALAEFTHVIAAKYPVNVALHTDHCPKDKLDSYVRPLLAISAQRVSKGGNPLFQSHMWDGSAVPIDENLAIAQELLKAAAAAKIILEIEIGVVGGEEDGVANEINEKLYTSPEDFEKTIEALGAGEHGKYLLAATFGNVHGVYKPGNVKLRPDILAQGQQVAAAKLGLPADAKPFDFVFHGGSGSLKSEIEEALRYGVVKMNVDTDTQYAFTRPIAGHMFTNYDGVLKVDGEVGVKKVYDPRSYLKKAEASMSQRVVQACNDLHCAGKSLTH
# Rv3671c protease: Rv3671c serine protease inhibitors, primary screen, biochemical, fluorescence polarization, M. tuberculosis H37Rv; P9WHR9; inhibition, % at 5.96 µM; 0.048% of 320,000 active; AID 2606, 2010; in the data active means inhibition above about 38%;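 further: extracellular domain of Rv3671c used as enzyme; 0% = enzyme with DMSO and 100% = no enzyme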
# Mtb FBA confirm: M. tuberculosis aldolase blockers, biochemical, fluorescence, strain H37Rv, confirmation | shares compounds with FBA Mtb inh | purified M. tuberculosis FBA, fluorescence read-out | inhibition, % at 1 µM | 78% of 5,600 active;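 further: 0% = vehicle wells and 100% = reference inhibitor wells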
# GDH-TPI counter-2: GDH-TPI coupling enzyme inhibitors, artefact control for M. tuberculosis FBA inhibitor project, biochemical, fluorescence, high throughput. inhibition, % at 1 µM. shares compounds with FBA Mtb inh. 81% of 5,600 active. AID 652141, 2013. GDH-TPI coupled enzyme counterscreen; in the data active means inhibition above about 10%
# Active calls of the source: *; ? = inconclusive; . = not tested or not shown; + = active, no number. The list is not random: actives were taken first. Their share in the collection is about 3.5%. Unless noted, no stated cut-off is given here; in the data, active means inhibition above about 27%; inactive means the rest.
SMILES,Mtb bLac sens,Mtb UGM inh,GDH-TPI counter-1,FBA Mtb inh,Rv3671c protease,Mtb FBA confirm,GDH-TPI counter-2
CC1(C)Cc2c(C#N)c(N3CCOCC3)nc(Cc3ccccc3)c2CO1,55,1,5,35*,1,65*,52*
O=C(NN1C(=O)C2C3C=CC(C3)C2C1=O)c1ccccc1 (configuration not stated),7,-4,4,77*,-2,1,-3
O=C(COc1nnc2ccccn12)N1CCN(S(=O)(=O)c2ccccc2)CC1,-6,4,2,35*,-4,-5,-3
O=C(O)C1(O)C[C@H](O)C(O)[C@@H](O)C1 (some centres not stated),-2,-1,9,3,-5,.,.
Cc1cccc2c(C(=O)O)c3cccc(C)c3nc12,-2,-2,25,95*,0,52*,55*
O=C(CCCCCN1C(=O)c2cccc3cccc(c23)C1=O)NCCO,7,0,6,36*,-2,90*,74*
CCOC(=O)N1CCN(C(=O)c2cn(CC(C)C)c(=O)c3c2c2ccccc2n3C)CC1,.,-2,18,31*,4,50*,47*
CCC(C)Sc1cccc(-c2nc3ccc(C)cn3c2NCc2ccccc2)c1 (configuration not stated),25,1,15,39*,2,1,1
O=C(COC(=O)COc1ccccc1)NC1CCS(=O)(=O)C1 (configuration not stated),-2,1,17,6,7,.,.
CN1C(=O)c2ccccc2N(C)C1c1ccc(F)cc1 (configuration not stated),2,-2,1,54*,.,40*,35*
Cc1cc2cc3c(cc2nc1SCC(=O)N1CCCC1)OCCO3,.,.,14,6,.,.,.
Cc1cc(C)c(NC(=O)COC(=O)COc2ccc3c(C)cc(=O)oc3c2)c(Cl)c1,3,-3,7,18,2,.,.
CCC(C)n1c(-c2ccco2)nc2nc3ccccc3nc21 (configuration not stated),5,-1,.,.,-11,.,.
CNC(=S)N1N=C(c2ccccc2)CC1c1ccc(OC)c(OC)c1 (configuration not stated),1,-1,20,0,1,.,.
CCS(=O)(=O)Nc1ccc(C2=NN(C(=O)c3ccco3)C(c3ccc(C)cc3)C2)cc1 (configuration not stated),15,1,24,3,-2,.,.
Cc1cc(=O)oc2c(C)c(OCC(=O)N3CCC(C(=O)O)CC3)ccc12,4,-1,17,49*,-11,18,15*
CCOc1ccc(-c2cc(C)[n+](CCO)c(-c3ccc(OCC)cc3)c2)cc1,-3,1,28,63*,3,67*,49*
O=C(CCN1C(=O)c2cccc3cccc(c23)C1=O)NCc1cccnc1,-6,-2,20,35*,-8,2,-4
Cn1c(CCc2ccc(N)cc2)nc2ccccc21,6,-2,-2,0,3,.,.
Cc1ccc(S(=O)(=O)N2CCCC2C(=O)Nc2nccs2)cc1 (configuration not stated),5,-1,10,3,5,.,.
O=C1c2ccc(-c3ccc4c(c3)C(=O)N(CCCO)C4=O)cc2C(=O)N1CCCO,-2,1,2,36*,6,9,-5
Cc1cc(OCC(=O)N2CCOCC2)cc2oc(=O)c3ccccc3c12,3,0,13,54*,-3,70*,45*
CN(C)c1nc(-c2ccc([N+](=O)[O-])cc2)cs1,-4,-1,12,34*,-4,194*,142*
COc1ccccc1COC(=O)N/C=C/c1ccco1,-2,-1,-2,43*,-3,163*,121*
CCN(CC(=O)NCc1ccncc1)S(=O)(=O)c1ccc(OC)cc1,5,-1,3,-2,1,.,.
SMILES,Mtb bLac sens,Mtb UGM inh,GDH-TPI counter-1,FBA Mtb inh,Rv3671c protease,Mtb FBA confirm,GDH-TPI counter-2
Fc1ccc(Cn2cc(C(=S)N3CCOCC3)c3ccccc32)cc1,2,1,4,0,-2,.,.
CCOC(=O)C1CCCN(C(=O)c2cc3cc4ccc(OC)cc4nc3o2)C1 (configuration not stated),3,2,23,92*,8,55*,32*
CC1CC2OC(=O)C3(C)CCCC(C)(C23)C1(O)CCc1ccoc1 (configuration not stated),0,3,-9,1,-6,.,.
c1cncc(-c2noc(-c3cccc4ccccc34)n2)c1,50,-1,4,28*,-6,22,20*
O=c1[nH]c(C2CCCN(S(=O)(=O)c3ccc(F)cc3)C2)nc2c1nnn2Cc1ccc(F)cc1 (configuration not stated),9,0,-7,-1,5,.,.
CCC(NC(=O)Cc1c(C)c2c(cc(C)c3c(C)c(C)oc32)oc1=O)C(=O)O (configuration not stated),-7,-1,30,37*,.,193*,179*
COc1ccccc1C=NNC(=O)c1ccncc1,.,.,26,1,.,.,.
O=C1CC(c2ccccc2)(c2ccccc2)c2ccccc21,.,.,-11,-1,.,.,.
COc1ccc(NC(=O)CC2C(=O)N(c3ccc(OC)cc3)C(=O)N2Cc2ccc(OC)c(OC)c2)cc1 (configuration not stated),3,3,-2,2,6,.,.
CC1CCCCN1Cc1c(O)ccc2c(=O)c(-c3ccc(Br)cc3)coc12 (configuration not stated),.,.,16,42*,.,+,164*
CC(=O)N(C)C1(c2nnnn2CCOC(=O)Nc2ccc(Cl)cc2)CCCCC1,-6,3,-15,52*,-11,13,4
NC1=NC[C@H](c2ccccc2)N1CCc1cccc(F)c1,-10,2,-1,0,-12,.,.
CC(=O)Nc1ccc(S(=O)(=O)Nc2nc3ccccc3nc2Nc2ccccc2)cc1,-4,4,7,82*,5,+,+
CC(=O)C1=C(C)NC(=S)NC1c1cc([N+](=O)[O-])ccc1O (configuration not stated),3,-2,16,-9,3,.,.
CC1(C)Cc2c(C#N)c(NCCO)nc(-c3ccco3)c2CO1,2,1,14,59*,-8,32*,20*
CCCCc1cc(=O)oc2cc(C)cc(OC(C)C(=O)NCc3ccncc3)c12 (configuration not stated),-5,-1,1,42*,7,109*,76*
Cc1cccc(C)c1NC(=O)CNC(=O)CCCN1C(=O)c2cccc3cccc(c23)C1=O,-9,0,19,21,-3,.,.
NS(=O)(=O)c1ccc(CNC(=O)c2cc(-c3ccccc3)nc3ccccc23)cc1,9,-1,15,1,-6,.,.
CCOC(=O)c1cnn2c(C)cc(-c3ccccc3)nc12,-1,-1,17,54*,-6,+,+
c1csc(-c2nc3ccccc3s2)c1,4,-1,7,39*,0,-1,-3
CC1CC(C)CN(S(=O)(=O)c2ccc(C(=O)Nc3nnc(-c4cccs4)o3)cc2)C1 (configuration not stated),93,1,2,1,-6,.,.
COc1ccc(-c2nnc3ccc(SCC(=O)NCc4ccco4)nn23)cc1OC,-8,-1,2,-1,8,.,.

# Assay outcomes: PubChem, several laboratories
